# PubChem BioAssay (NCI)
# The panel holds about 83,000 compounds, 20% with a hit somewhere; the sample as a whole holds those more often.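 Note: values are percent growth. 100 is the growth of untreated cells, values between 100 and 0 indicate rising inhibition; between -100 and 0 indicates cell death.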 Unmarked numbers belong to inactive results. Active and inactive are the calls of the source. The calls were made as follows: active = growth percent below 10; inactive = the rest.
# How the values were obtained:
# Experiment in all cases: NCI-60 one-dose screen, 48 h (100 = growth as untreated, 0 = no growth, -100 = all killed)
# Settings in all cases: 10 µM unless noted
# HCT-15 colon = test system: HCT-15 colon
# HT29 colon = test system: HT29 colon
# SNB-75 CNS = test system: SNB-75 CNS
# SNB-19 CNS = test system: SNB-19 CNS
# U251 CNS = test system: U251 CNS
# PC-3 prostate = test system: PC-3 prostate
# SK-MEL-5 melanoma = test system: SK-MEL-5 melanoma
# UACC-62 melanoma = test system: UACC-62 melanoma
# LOX IMVI melanoma = test system: LOX IMVI melanoma
# SK-MEL-28 melanoma = test system: SK-MEL-28 melanoma
Structure (SMILES),growth (HCT-15 colon),growth (HT29 colon),growth (SNB-75 CNS),growth (SNB-19 CNS),growth (U251 CNS),growth (PC-3 prostate),growth (SK-MEL-5 melanoma),growth (UACC-62 melanoma),growth (LOX IMVI melanoma),growth (SK-MEL-28 melanoma)
Cn1cc(-c2csc(-c3c[nH]c4ccc(Br)cc34)n2)c2cnccc21,-78.9% (active),-70% (active),-95.8% (active),-85.5% (active),-85.8% (active),-79.5% (active),-67.7% (active),-90.6% (active),-92.7% (active),-93.6% (active)
COc1ccc(-c2nnc(-c3ccc4c(c3)nc(-c3ccncc3)n4C3CCCCC3)o2)cc1,53.6%,53%,72.2%,89.4%,59.7%,49.7%,17.2%,68.3%,72.5%,94.6%
O=C1/C(=C/c2ccc(Cl)cc2)COc2ccc(O)cc21,29.3%,15.3%,84.5%,82.1%,44.9%,69.8%,96.8%,78.1%,-42.6% (active),96.8%
CO[C@]12C=C/C(=C(/C(=O)OCc3cccnc3)C(=O)CCCCCCCC[C@@]3(OC)C=C/C(=C(/C(=O)OCc4cccnc4)C(=O)CCCCCCCC1)O3)O2,2.29% (active),14.5%,55%,33.7%,20.3%,8.77% (active),-59.1% (active),-54% (active),-35.9% (active),-5.65% (active)
Cc1ccc(/C=C2\CN(C(=O)OC(C)(C)C)C/C(=C\c3ccc(C)cc3)C2=O)cc1,1.94% (active),-49.9% (active),79.7%,71.4%,12.4%,29.9%,78.9%,56.5%,-63.2% (active),87.3%
CCCCNc1ccc(C#N)c(OCCN(CC)CC)c1,102%,94.7%,88.2%,98.1%,103%,93.1%,93.9%,103%,102%,101%
O=[N+]([O-])c1ccc(N/N=C(/C(=N/Nc2ccc([N+](=O)[O-])cc2)c2ccccc2)c2ccccc2)cc1,16.9%,16.4%,90.3%,93.3%,53.4%,82%,86.3%,78.6%,61%,121%
O=C1Nc2ccccc2/C1=C\c1nc(-c2ccccc2F)n2ccccc12,42.3%,11.6%,-68.2% (active),45.8%,-3.26% (active),44.1%,37.8%,38.8%,13.6%,69.3%
COc1cc(-c2csc(NC(=O)c3cc(-n4cnc(C)c4)cc(C(F)(F)F)c3)n2)cc(OC)c1OC,39.5%,52.6%,78.6%,62.2%,56.9%,37.3%,51%,44.1%,53.9%,78.9%
O=c1c2cc(-c3ccccc3)sc2nc2sc(-c3ccccc3)nn12,103%,93.3%,113%,102%,92.1%,95.1%,100%,109%,107%,107%
O=S(=O)(NCCCNc1nccc(-c2c(-c3ccc(F)c(O)c3)nc3occn23)n1)c1ccccc1,103%,73.6%,96.8%,113%,99.7%,79.1%,63%,10.7%,39.6%,24.7%
COc1ccc(C(=O)Nc2cccc(C3CC(=O)c4c(cc(OC)c(OC)c4OC)O3)c2)cc1 (stereo not given),13.3%,6.28% (active),-11.4% (active),18.3%,9.47% (active),20.4%,9.7% (active),25.5%,26.1%,56.3%
Cc1ccc(-c2nc(N3CCNCC3)c3oc(-c4ccccc4)nc3n2)cc1,-77.7% (active),-93.8% (active),85.4%,16.7%,-98.2% (active),-81.5% (active),70.9%,91.3%,-89.1% (active),-81.3% (active)
O=[N+]([O-])c1ccc(S(=O)(=O)N2CCN(C3=NS(=O)(=O)c4ccccc4N3c3ccccc3)CC2)cc1,109%,110%,90.2%,101%,101%,87.4%,90.7%,98.2%,97.2%,135%
Nc1ncnc2c1N=C(c1ccc3c(c1)OCO3)CC(c1cccc(Nc3ccnc4cc(Cl)ccc34)c1)N2 (stereo not given),36.4%,27.8%,74.6%,58.2%,26.5%,54.2%,53.4%,57%,27.2%,91.3%
O=C1NCCC12CCN(c1c(Cl)cncc1-c1ccc(O)cc1)CC2,105%,94.2%,112%,98.9%,94.9%,98.8%,94.4%,90.2%,87.7%,103%
O=C(Cn1c(=O)sc2nc3ccccc3nc21)Nc1ncc(Cc2cccc(Cl)c2Cl)s1,98.7%,107%,74.6%,93.4%,94.9%,87.9%,99.9%,79.1%,94.6%,120%
Clc1ccc(Sc2cnc(-c3ccccc3)o2)cc1,103%,105%,92.6%,88.4%,91.4%,104%,97.8%,102%,97.3%,102%
N#Cc1nc(-c2ccccc2)oc1S(=O)(=O)N1CCOCC1,-15.4% (active),99.5%,94.4%,91.7%,93.7%,100%,91.6%,91%,68.2%,106%
COc1cc(N2C(=O)[C@H](O)C2c2ccc(SC)cc2)cc(OC)c1OC (stereo not given in full),12.8%,-14.5% (active),83.8%,35.9%,14.4%,22.4%,-13.8% (active),33.8%,25.5%,67.1%
CCCCN[C@H]1CC[C@@]2(C)[C@@H](CC[C@@]3(C)[C@H]2[C@H](O)C[C@H]2/C(=C(\CCC=C(C)C)C(=O)OC)[C@@H](OC(C)=O)C[C@@]23C)[C@@H]1C,98.8%,95.7%,82.9%,104%,98.2%,95.2%,93.7%,95.5%,97.9%,93.4%
C#COc1cccc(Nc2ncnc3ncc(NC(=O)CCl)cc23)c1,-30.3% [6.25 µM] (active),-65.2% [6.25 µM] (active),49.5% [6.25 µM],20% [6.25 µM],-73.3% [6.25 µM] (active),20.6% [6.25 µM],47.1% [6.25 µM],27.2% [6.25 µM],-94.2% [6.25 µM] (active),55.4% [6.25 µM]
CCOC(=O)C(=Cc1cccc(Cl)c1)C(=O)OCC,-51.1% (active),-62.5% (active),35.3%,51.5%,26.6%,25.2%,53.5%,-9.18% (active),-65.1% (active),-39% (active)
CC(C)CCC[C@@H](C)[C@H]1CC[C@H]2[C@@H]3CC=C4C[C@@H](C(C(=O)O)C(=O)O)CC[C@]4(C)[C@H]3CC[C@]12C,-6.36% (active),-35.1% (active),-61.1% (active),18.6%,-46.8% (active),-5.95% (active),-96% (active),-53.4% (active),-29.3% (active),-49.6% (active)
Cc1cccc(N2CCN(CC(O)COc3ccc(Cl)cc3)CC2)c1 (stereo not given),97.4%,114%,104%,98.3%,95.7%,91.9%,97.4%,96.4%,97.6%,117%
CNc1nc(S(=O)c2ccc(C#N)cc2)nc2ccccc12 (stereo not given),81%,81.8%,60.5%,90.8%,83.1%,89.2%,83.6%,81%,76.5%,94.4%
